# Inconclusive results are not listed. Unmarked numbers belong to inactive results. Active and inactive are the calls of the source. Calls come from the whole dose curve; as a rule, active = well fitted inhibition curve with a large enough effect; inconclusive = small, poorly fitted or top-dose-only effect; inactive = no such curve, though single readings can be large or run the other way.
# Experiment: qHTS to identify inhibitors of the type 1 interferon - major histocompatibility complex class I in skeletal muscle: Secondary screen by immunofluorescence; note: nearly all actives have a fitted effect of over 70% in size;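 for activity change, negative = inhibition: digitonin at 100 µM served as the cytotoxic control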
# Settings: C25cl48 myoblasts, IFN-b induced HLA-ABC immunofluorescence, 24 h, Viability; series mostly up to 49.8 µM; activity change, negative = inhibition: at the top concentration
# How it was run: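 Immortalized human myoblasts C25cl48 were stimulated with 4.0 ng/ml IFN-beta and exposed to an 11-point 1:3 compound titration, top 50 uM, for 24 h at 37 C. They were then fixed and immunostained for HLA-ABC, and quantified by laser scanning cytometry.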
# % is set by controls: 0 for no effect and ±100 for the full control effect; potency is the fitted concentration of half-maximal effect.
SMILES,"activity change, negative = inhibition",Potency
Cc1[nH]c2ccccc2c1CCNCc1ccc(/C=C/C(=O)NO)cc1,-8.01%,–
CN1CCC(c2c(O)cc(O)c3c(=O)cc(-c4ccccc4Cl)oc23)C1CO (stereo not given),-0.712%,–
CC(=O)c1ccc2c(c1)c1cc(C(C)=O)ccc1n2CCNC(C)C,3.4%,–
C1=C/COCc2cc(ccc2OCCN2CCCC2)Nc2nccc(n2)-c2cccc(c2)COC/1,–,11.5 µM (active)
Cn1ncc2cc(-c3cnc(N)c(Cl)c3N3CCC4(CCNC4=O)CC3)ccc21,-17.9%,–
O=C(/C=C\n1cnc(-c2cc(C(F)(F)F)cc(C(F)(F)F)c2)n1)NNc1cnccn1,-8.84%,–
CCCCC(=O)OCC(=O)[C@H]1[C@H](C)C[C@H]2[C@@H]3C[C@H](F)C4=CC(=O)C=C[C@]4(C)[C@@]3(F)[C@@H](O)C[C@@]21C,15.7%,–
O=c1[nH]c2cc(Cl)ccc2c(O)c1-c1ccc(Oc2ccccc2)cc1,2.3%,–
CC(C)c1cc(CNc2nc(Nc3cc(C4CC4)[nH]n3)cc(N3CCN(C)CC3)n2)on1,-19.3%,–
COc1ccc(-c2ccc3ncc4c(c3c2)n(-c2ccc(N3CCNCC3)c(C(F)(F)F)c2)c(=O)n4C)cn1,–,1.02 µM (active)
COc1cccc(-c2cc(F)ccc2[C@H]2Cc3nc(N)nc(C)c3C(=O)N2)n1,-5.61%,–
Fc1ccc(CNc2ncnc3ccc(F)cc23)cc1,8.45%,–
Cc1cc(Nc2cc(NC(=O)c3c(Cl)cccc3Cl)ccn2)nc(N)n1,-8.56%,–
CS(=O)(=O)N1CCC(NC(=O)c2[nH]ncc2NC(=O)c2c(Cl)cccc2Cl)CC1,-1.09%,–
CC1(C)CC(=O)c2c(C(F)(F)F)nn(-c3ccc(C(N)=O)c(NC4CCC(OC(=O)CN)CC4)c3)c2C1 (stereo not given),1.4%,–

# From PubChem BioAssay AID1347414 (National Center for Advancing Translational Sciences (NCATS), 2020)
